# In PubChem BioAssay (NCI):
# Compounds without any hit were thinned out: in the full panel of roughly 83,000, 20% have a hit.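 Assay: single dose, 48 h. Readout: percent growth (0 = no net growth; negative = cell death). Active: <10.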 Unmarked numbers belong to inactive results. Calls of active or inactive are those of the source.
# Test system: RPMI-8226 leukemia
# Assay: NCI-60 one-dose screen, 48 h (100 = growth as untreated, 0 = no growth, -100 = all killed)
# Conditions: 10 µM unless noted
row,SMILES,growth
1,COc1ccc(COC(C)=O)cc1,103%
2,COC(=O)CCC1=C(CC(=O)OC)C(C)=N/C1=C\c1[nH]c(-c2ccc[nH]2)cc1OC,-42.3% (active)
3,O=C(/C(=N/O)S(=O)(=O)c1ccccc1)c1cccs1,101%
4,COc1cc(OC)c2cc(C(=O)O)c(=O)oc2c1,43%
5,CN(CCOc1ccc(CC2SC(=O)NC2=O)cc1)c1ccccn1 (configuration not stated),104%
6,CCC(C)CC(C)C(=O)c1c(O)ccn(O)c1=O (configuration not stated),11.7%
7,O=C(CSc1nc2c(n1Nc1ccccc1)-c1ccccc1SC2)Nc1nc(-c2ccc(Cl)cc2)cs1,86.1%
8,Cc1[nH]n(C(N)=S)c(=O)c1N=Nc1ccc(F)c(Cl)c1,78.2%
9,Clc1cccc(Cc2cn3cc(-c4ccccc4)nc3s2)c1,41.3%
10,NC(=O)N/N=C/c1ccc(Br)o1,109%
11,C[n+]1c2ccccc2c(NC2CCNCC2)c2[nH]c3ccccc3c21,-40.8% (active)
12,[O-]/[N+](=C\C=C\c1ccccc1)c1ccccc1,87.3%
13,CCCn1cnc2c1c(=O)n(CCCCC(C)=O)c(=O)n2C,101%
14,O=C1/C(=C/c2ccc3cccc(Cl)c3n2)SC(=S)N1CCc1ccc(O)cc1,82.2%
15,CN=C(NC)N/N=C(C)\C=N\NC(=NC)NC,127%
16,CCN(CC)CCCNCCCNc1cc(OC)cc2cccnc12,81.3%
17,COc1cc2c(cc1OCCCOc1ccc(-c3cc4ccccc4c4ccccc34)cc1)N=C[C@@H]1CCCN1C2=O,0.228% (active)
